PubChem BioAssay AID2315 (National Center for Advancing Translational Sciences (NCATS), 2010)
In all, about 290,000 compounds went through this assay and about 27,000 (9.3%) were called active. This is one part of a sample in which actives are shown more often than they occur. A number with no mark means an inactive call. No stated cut-off is given here; in the data, active means inhibition mostly above about 28% (no sharp cut-off); inactive means mostly below about 43%.

assay: A qHTS for Small Molecule Inhibitors of Shiga Toxin; conditions: Vero cells, Shiga toxin protein synthesis inhibition reporter; at 38.7 µM, active compounds read high; further: 0% is about no effect

| SMILES | inhibition |
| --- | --- |
| Cc1cccc(NC(=O)CCn2c(=O)oc3ccccc32)c1 | 63.6% |
| O=C(c1cccc([N+](=O)[O-])c1)N1CCN(Cc2ccccc2)CC1 | -0.104% |
| Cc1ccc(N2C(=O)C3C4C=CC(CC4)C3C2=O)cc1Cl (stereo unspecified) | 6.23% |
| CCN(CC)C(=O)COc1coc(CN2CCN(Cc3ccccc3)CC2)cc1=O | -10.1% |
| c1ccc(-c2cn3c(n2)CCc2ccc4cccnc4c2-3)cc1 | -6.84% |
| COc1cccc(Nc2ncccc2C(=O)O)c1 | 96.7% (active) |
| COC(=O)Nc1nc2ccc(Sc3ccccc3)cc2[nH]1 | 76.6% (active) |
| COc1ccccc1CCNC(=O)C1CCN(C(=O)/C=C/c2ccccc2)CC1 | 39.9% |
| Cc1cc(Cl)c2oc(C(=O)N3CCC(O)(c4ccccc4)CC3)c(C)c2c1 | 18.3% |
| CC(C)(C)N(Cc1ccccc1)C(=O)c1ccncc1 | -5.35% |
| CC(NS(=O)(=O)c1ccc(OCC(=O)N2CCCC2)cc1)c1ccccc1 (stereo unspecified) | -8.81% |
| COc1cccc(CN2CCN(Cc3ccc4cccc(F)c4n3)CC2CCO)c1 (stereo unspecified) | 12.8% |
| CSc1ncc(Cl)c(C(=O)Nc2cc(C)ccc2C)n1 | -0.876% |
| O=C(Cc1cccs1)Nc1ccc([N+](=O)[O-])cc1 | -6.19% |
| CCOC12CC(C)(C)CC(C)(CC3=C1C(=O)CC(C)(C)C3)C2 (stereo unspecified) | -2.06% |
| O=C(/C=C\c1ccc2c(c1)OCO2)NC1(C(=O)Nc2ccc3c(c2)OCCO3)CCCCC1 | -4.85% |
| CCc1ccc(CNC(=O)CCc2nc(-c3cccs3)no2)cc1 | -8.04% |
| CC1CCc2c(sc(NC(=O)c3ccc(Cn4cc(Br)cn4)o3)c2C(N)=O)C1 (stereo unspecified) | 14.4% |
| N#Cc1ccc(-c2ccc(F)cc2)nc1Sc1ccccc1 | -10% |
| Cc1ccc(C(=O)Nc2ccc3c(c2)OCO3)cc1S(=O)(=O)N1CCCCC1 | 43.9% |
| COCC1CCCN(C(=O)c2ccc3oc(C(C)C)nc3c2)C1 (stereo unspecified) | 13.8% |
| Cc1ccc(O)c(/C=N/NC(=O)COc2ccc3c(C)cc(=O)oc3c2)c1 | 4.79% |
| Nc1ccccc1Sc1ccc(C(F)(F)F)cc1[N+](=O)[O-] | -8.21% |

| SMILES | inhibition |
| --- | --- |
| Cc1ccc(C(=O)NNC(=O)OC(C)(C)C)c(Cl)c1 | 90.5% (active) |
| CCOC(=O)c1c(C)[nH]c(C2=NNC(=NC(C)COC)SC2)c1C (stereo unspecified) | 75.1% (active) |
| C=CCNC(=O)c1ccc2c3n(nc2c1)-c1ccc(C)cc1CO3 | 83.8% (active) |
| Nc1c(NCCc2ccccc2)c2ccccc2oc1=O | 60.3% (active) |
| Cc1ccc(NC(=O)CN(C)Cc2ccc(F)cc2)c([N+](=O)[O-])c1 | 19.4% |
| CCOC(=O)C1CCN(C(=O)CN2C(=O)c3cccnc3Oc3ccc(C)cc32)CC1 | -9.03% |
| Cc1cccc(OCC(=O)Nc2ccccc2F)c1 | 74.7% (active) |
| CC(C)C[C@H](NC(=O)N1CCn2c1nc1ccccc12)C(=O)NC1CC1 | 23.3% |
| CC(C)C(=O)Nc1c2c(nn1-c1ccccc1)CSC2 | -0.685% |
| COc1ccc(C(=O)NC(=S)NNC(=O)CCc2ccccc2)cc1 | 18.3% |
| Cc1cccc(NC(=S)Nc2ccc(Br)cc2)c1 | 36.6% |
| CN1C(=O)/C(=C\c2cc(Br)cs2)c2ccccc21 | 76.4% (active) |
| COc1ccc(NC(=O)CCN2CCCC2)c(OC)c1 | -1.84% |
| O=C(NC1CCCC1)c1ccc(Br)s1 | 30.7% |
| O=C(c1ccc(CSc2ccccc2)cc1)N1CCCCCC1 | 17.6% (active) |
| CCCCC(CC)C(=O)Nc1ccc(Cl)cn1 (stereo unspecified) | 6.98% |
| O=C(CNC(=O)C1COc2ccccc2O1)N/N=C/c1cc(Br)c(O)c(Br)c1 (stereo unspecified) | -3.37% |
| Cc1cc(C)c2nc(N(CCN(C)C)C(=O)/C=C/c3cccs3)sc2c1 | 2.24% |
| CC(=O)Nc1ccccc1NC(=O)c1cc(C)cc(C)c1 | -6.09% |
| CCOc1ccccc1NC(=O)NC1CCCCCCC1 | -4.06% |
| Cn1ccc(NC(=O)Nc2ccc(Cl)cc2)n1 | 93% (active) |
| COC(=O)C1CCCCN1C(=O)c1ccc(OC2CCN(C(C)=O)CC2)c(OC)c1 (stereo unspecified) | 20.4% |
| CSCC[C@H](NC(=O)OC(C)(C)C)C(=O)N/N=C/c1cc2ccc(C)cc2nc1Cl | -11.9% |
